Bioassay records (PubChem BioAssay)
SDO1 yeast rescue – compounds rescuing growth of sdo1-depleted yeast, bone marrow failure model. AID 817. 140,000 compounds, 0.21% hits. S. cerevisiae sdo1-depleted JHY4D growth rescue, OD600 30 h; stronger effect = higher value; pdr5 snq2 efflux-pump mutant strain. z-score at 10 µM;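 active means z-score above 3 at both the 24 hr and the 30 hr optical density reads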
sEH inh – soluble epoxide hydrolase (human) inhibition. recombinant human sEH enzymatic activity assay. inhibition, % at 2 µM. 91,000 compounds, 0.34% hits. P34913; in the data active means inhibition above about 80%
Target sequence (P34913 whole entry, looked up): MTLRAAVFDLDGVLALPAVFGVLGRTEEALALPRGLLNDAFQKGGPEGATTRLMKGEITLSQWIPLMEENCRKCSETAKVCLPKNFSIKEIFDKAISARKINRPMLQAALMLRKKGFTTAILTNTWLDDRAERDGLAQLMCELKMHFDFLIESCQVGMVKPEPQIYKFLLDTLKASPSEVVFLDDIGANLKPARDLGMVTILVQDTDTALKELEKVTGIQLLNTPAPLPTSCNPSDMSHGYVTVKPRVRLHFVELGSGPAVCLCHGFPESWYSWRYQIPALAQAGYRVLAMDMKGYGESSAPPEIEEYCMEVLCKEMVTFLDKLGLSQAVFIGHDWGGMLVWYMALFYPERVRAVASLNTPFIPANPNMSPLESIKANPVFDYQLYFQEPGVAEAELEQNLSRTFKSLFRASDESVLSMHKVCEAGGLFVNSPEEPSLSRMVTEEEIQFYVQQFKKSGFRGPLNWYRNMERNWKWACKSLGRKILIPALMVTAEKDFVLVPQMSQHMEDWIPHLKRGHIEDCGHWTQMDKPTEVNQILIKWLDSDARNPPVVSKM
sEH act – increases human soluble epoxide hydrolase activity; 91,000 compounds, 0.04% hits; activation, % at 2 µM; AID 717; purified human sEH enzymatic activity, activator screen; in the data active means activation above about 37%
Measles CPE – protection of cells from measles virus; Measles virus-infected cells, CPE protection, absorbance; protection (pct of control), % at 4 µM; 140,000 compounds, 1.5% hits; AID 841; in the data active means protection mostly above about 24%, no sharp cut-off; inactive means mostly below about 26%
Hits are given with their value; i = inactive; nt = not tested or not shown. Most compounds without a hit are left out; they make up all but 1.9% or so of the library.

SMILES	SDO1 yeast rescue	sEH inh	sEH act	Measles CPE
COc1ccc(-c2nnc3ccc(SCC(=O)Nc4nc5ccc(C)cc5s4)nn23)cc1OC	i	nt	nt	28.4
CCOc1ccc(S(=O)(=O)N2CCN(c3ccccc3OC)CC2)c2cccnc12	i	i	i	i
Oc1cccc(C=NCc2ccccc2)c1	i	i	i	i
CCOC(=O)c1sc(NC(=O)Nc2ccc(Cl)cc2)cc1C	i	91.8	i	i
O=[N+]([O-])c1ccc(N2CCOCC2)cc1NC(c1ccccc1)c1ccccc1	i	nt	nt	45
O=C(CSc1nnc(-c2ccccc2)n1-c1ccccc1)c1ccc[nH]1	i	nt	nt	i
CC(C)(Nc1ccccc1)C(=O)c1ccccc1	i	nt	nt	32
COc1ccc(C2CC(O)(C(C)(C)O)NO2)cc1 (configuration not stated)	i	i	i	i
O=[N+]([O-])c1cc(/C=N/O)ccc1SCc1ccccc1	i	i	i	75
Cc1ccc(OCC(=O)Sc2ccc(C)cc2)cc1	i	i	i	38
O=C(c1ccc(-n2c(SCc3cc(F)ccc3F)nc3ccccc3c2=O)cc1)N1CCOCC1	i	nt	nt	i
CC1=C(C(=O)Nc2ccccc2)C(c2ccncc2)C(C#N)=C(SCC(=O)NC(C)C)N1 (configuration not stated)	i	i	i	i
CC(=O)NC12CC3CC(CC(CC(=O)O)(C3)C1)C2	i	i	i	i
O=C(N/N=C\c1cn(-c2ccccc2)nc1-c1ccccc1)c1ccc(Br)o1	i	i	i	i
COc1ccc(C2C(C(=O)OC(C)C)=C(C)N=c3s/c(=C\c4cccs4)c(=O)n32)cc1 (configuration not stated)	i	i	i	45
CCOc1cc(C)nc(Oc2ccc(=O)[nH]n2)n1	i	i	i	i
CCCN(CCC)c1nc2ccccc2n2c(C)nnc12	i	i	i	44
CCOC(=O)c1c(-c2ccc(OC)cc2)csc1NC(=O)CSc1ncnc2sccc12	i	nt	nt	43.2
O=C(Nc1cccc(C(F)(F)F)c1)NC1CCCCC1	i	94.4	i	i
COc1ccc(N2C(=O)CSC23C(=O)N2c4c(cccc43)C(C)=CC2(C)C)cc1 (configuration not stated)	i	i	i	i
CC1CCCCN1C(=O)Cn1cc(C#N)c2ccccc21 (configuration not stated)	i	i	i	40
Cc1ccc(/C=N\NC(=O)c2cc(OCC(F)(F)F)ccc2OCC(F)(F)F)cc1	i	nt	nt	i
Cc1cc(N2CCN(C/C=C/c3ccccc3)CC2)n2ncnc2n1	i	nt	nt	32
O=C1c2cccc3cccc(c23)C(=O)N1CCN1CCN(CC(O)COc2ccc3ccccc3c2)CC1 (configuration not stated)	i	nt	nt	57
O=C(N[C@@H](c1ccccc1)[C@@H]1C[C@H]1C(=O)O)OCc1ccccc1	i	nt	nt	i
SMILES	SDO1 yeast rescue	sEH inh	sEH act	Measles CPE
O=C1C/C(=C/NCc2ccccc2)C(=O)N1	i	i	i	41
CC1(C)C(c2cccs2)=[N+]([O-])C2(CCCCC/C2=N\NC(N)=O)N1O (configuration not stated)	i	i	i	30
CC(C)OC(=O)CSc1ncnc2c1cnn2Cc1ccccc1	i	i	i	33
O=C(NCc1ccccc1)C(c1ccco1)N(C(=O)c1cnccn1)c1ccc(F)cc1 (configuration not stated)	i	i	i	i
O=C(NC(CO)Cc1ccc([N+](=O)[O-])cc1)C(Cl)Cl (configuration not stated)	i	nt	nt	i
CC(=O)NCc1ccc2[nH]c(C)cc2c1	i	nt	nt	i
CCc1ccc(N(C(=O)c2csnn2)C(C(=O)NCc2ccccc2)c2ccco2)cc1 (configuration not stated)	i	i	i	35
CS(=O)(=O)N1CCc2cc(C(=O)O)ccc21	i	i	i	i
CN1CCN(S(=O)(=O)c2ccc3[nH]c(=O)oc3c2)CC1	i	nt	nt	40
COc1ccc(OC)c(C(O)c2coc3ccc(O)c(CN(C)C)c23)c1 (configuration not stated)	i	i	i	i
CC(C)Cc1nnc(NC(=O)c2cc(-c3ccccc3)nc3ccccc23)s1	i	i	i	44
Cc1ccc(-c2nc3ccccc3n3c(C)nnc23)cc1	i	nt	nt	i
COc1ccc(CNc2oc(-c3cccc4ccccc34)nc2C#N)cc1	i	i	i	68
COc1cccc(C2=NOC(C(=O)Nc3cccnc3)C2)c1 (configuration not stated)	i	i	i	i
O=C(CSc1nc(-c2ccccc2)c(-c2ccccc2)[nH]1)N1CCN(S(=O)(=O)c2ccccc2)CC1	i	i	i	28
COc1ccc(N2CCN(CCNC(=O)Nc3ccc(Cl)cc3)CC2)cc1	i	i	i	i
O=C(Nc1nccs1)c1cc(-c2ccccc2)nc2ccccc12	i	nt	nt	40
O=C(/C=C\c1ccccc1)Nc1nccs1	i	i	i	i
Cc1cc(N2C(=O)CC(Cc3ccccc3)C2=O)no1 (configuration not stated)	i	i	i	i
Cc1ccc(OCCN2CCCCCC2)c(C)c1	i	i	i	i
CCc1nn(C)c(-c2n[nH]c(=S)n2N)c1Cl	i	i	i	44
